From PubChem
Compounds with a hit are over-represented: about 1.5% of the library has one in this group of screens.
mIDH1 inhibitor = blocks human mutant IDH1 R132H enzyme; AID 602179; hit rate 0.093% among 390,000; IDH1-R132H enzyme, NADPH consumption, diaphorase/resazurin fluorescence; Potency, µM (highest dose often 76.6 µM), most hits filed as inhibitors; O75874; note: nearly all actives have a fitted effect of over 65% in size
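IDH1-R132H (0.5 ug/mL) preincubated 30 min with compound, then NADPH (0.016 mM) and alpha-KG (2 mM) added; 80 min at RT, pH 7.5. Remaining NADPH coupled via diaphorase/resazurin to fluorescence (540/590 nm); concentration-response curves normalized to no-enzyme control.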
TrxR1 substrate = is turned over as a substrate by rat TrxR1 | purified TrxR1 substrate turnover, NADPH consumption readout | Potency, µM (series often up to 114 µM) | hit rate 0.01% among 390,000; note: nearly all actives have a fitted effect of over 50% in size
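Rat TrxR1, dispensed at 90 nM, was prereduced with 400 uM NADPH (final) for 5 min at ~22 deg C, then incubated with compound 15 min before 400 uM selenite. A first-read NADPH fluorescence drop versus no-compound background flagged substrates.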
Coupling enz = counter-screen for Giardia aldolase inhibitors: coupling enzyme system. coupling enzyme system counterscreen, AmpLite Red fluorescence. hit rate 0.67% among 290,000. activity change, negative = inhibition, % at 58.2 µM, hits read low; in the data active = activity change below about -30%
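Compounds tested against the coupling enzymes alone at 57.5 uM final; readout was AmpLite Red fluorescence (525/598 nm) after 20 min at RT.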
Eya2 inh = Eya2 (human) phosphatase inhibition. recombinant Eya2, OMFP fluorescence dephosphorylation (OMFP is methylfluorescein phosphate). Potency, µM (series often up to 76.9 µM), usual class: inhibitors. AID 488837. O00167. hit rate 0.006% among 330,000
Target sequence (O00167 whole entry, looked up): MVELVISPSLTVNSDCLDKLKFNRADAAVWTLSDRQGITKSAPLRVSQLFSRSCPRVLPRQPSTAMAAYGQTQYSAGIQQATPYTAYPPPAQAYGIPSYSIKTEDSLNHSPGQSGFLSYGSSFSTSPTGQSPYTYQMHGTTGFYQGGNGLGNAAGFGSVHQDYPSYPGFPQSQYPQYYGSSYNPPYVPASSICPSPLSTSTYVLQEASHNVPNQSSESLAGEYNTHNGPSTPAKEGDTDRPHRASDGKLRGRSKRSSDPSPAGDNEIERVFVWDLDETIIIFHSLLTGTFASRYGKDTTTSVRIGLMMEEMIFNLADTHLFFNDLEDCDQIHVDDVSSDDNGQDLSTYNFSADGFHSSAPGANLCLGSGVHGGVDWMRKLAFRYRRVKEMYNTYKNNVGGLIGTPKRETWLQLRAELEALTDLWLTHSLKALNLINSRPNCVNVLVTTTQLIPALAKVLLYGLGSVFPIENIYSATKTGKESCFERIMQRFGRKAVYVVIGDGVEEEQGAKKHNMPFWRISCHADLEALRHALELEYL
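Eya2 protein (added as 0.2 uM solution) was preincubated with compound for 10 min at ambient temperature in 50 mM HEPES pH 7.5, 50 mM NaCl, 5 uM MgCl2, 0.05% BSA, 1 mM DTT. OMFP (added at 50 uM) then reacted 10 min; fluorescence read at 485/525 nm.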
TrxR1 inh = blocks rat thioredoxin reductase 1. O89049. Potency, µM (series often up to 114 µM), actives largely listed as inhibitors. hit rate 1% among 390,000. recombinant rTrxR1, NADPH fluorescence consumption, selenite substrate; note: nearly all actives have a fitted effect of over 65% in size
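Rat TrxR1 (90 nM in the dispensed reagent) was pre-reduced with 400 uM NADPH for 5 min at room temperature, then incubated with compound for 15 min. After 400 uM selenite was added, NADPH fluorescence (Ex 340/Em 450 nm) was followed for 8 min.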
A number is an active result; n = inactive; u = inconclusive; x = not tested or not shown; ! = not confirmed by another sample; [ ] = dose if it differs, or a comment. Unless noted, calls come from the whole dose curve; as a rule, active = well fitted curve in the direction sought with a large enough effect; inconclusive = small, poorly fitted or top-dose-only effect, or another doubt; inactive = no such curve, though single readings can be large; an effect the other way counts as inactive or inconclusive.

SMILES	mIDH1 inhibitor	TrxR1 substrate	Coupling enz	Eya2 inh	TrxR1 inh
COC(=O)CCC(=O)OC1(C)C(=O)C2=CN(CC3CC3)C(c3ccc(OC)cc3)=CC2=C(Br)C1=O (centres undefined)	n	n	-32	n	n
Nc1nnc(SC2CC(=O)N(c3ccccc3)C2=O)s1 (centres undefined)	n	n	n	n	28µM
CC(=O)N(C1CC(C)C(C#N)(C#N)C1(C#N)C#N)N(C)C (centres undefined)	n	n	n	n	1.58µM
CC(C)(C)n1ncc2c(=O)n(Cc3c(F)cc(Cl)cc3F)cnc21	x	n	x	x	n
COC(=O)CCC(=O)OC1(C)C(=O)C=C2C=C(C3CC3)N(CCN3CCOCC3)C=C2C1=O (centres undefined)	n	n	-46	n	n
CC(=O)Nc1ccc(C(=O)COC(=O)CCS(=O)(=O)c2ccccc2)cc1	n	n	x	n	n
CN(C)c1ccc(C(I)C(I)c2ccnc3ccccc23)cc1 (centres undefined)	x	n	x	x	u
[O-]/C(=C(\C(=S)Nc1cccc2ccccc12)[n+]1ccccc1)c1cccs1	n	n	n	n	n
Cc1ccc(S(=O)(=O)/N=C(/NC(=S)Nc2cccc(C)c2)c2ccccc2)cc1	n	n	n	n	u
Cc1c(N=C2C=C(Br)C(=O)C(Br)=C2)c(=O)n(-c2ccccc2)n1C	n	n	n	n	u
O=C1C(=O)N(CNc2cccnc2)c2ccccc21	n	n	-37	n	n
COc1cc2c(cc1OC)C(C)N(C(=O)c1cc3c(=O)oc4ccc(C)cc4c3s1)CC2 (centres undefined)	n	n	n	n	79µM
CC(=O)C[C@H]1c2cc(F)cc(F)c2S(=O)(=O)N1C1CCN(Cc2ccccc2)CC1	x	n	x	x	n
Nc1cccc2nsnc12	n	n	n	n	n[11.4 µM]
CC(=O)c1nnn(-c2ccc([N+](=O)[O-])cc2C)c1C	n	n	n	n	n
COc1ccc2[nH]c(C)c(C(=O)CNc3nccs3)c2c1	x	n	x	x	n
Cc1cc(Nc2c(C)n(C)n(-c3ccccc3)c2=O)n2c(nc3ccccc32)c1C#N	n	n	n	n	35µM
O=C(/C=C/c1ccc(/C=C/C(=O)Nc2ccc(C3=NCCN3)cc2)cc1)Nc1ccc(C2=NCCN2)cc1	x	x	n	x	x
O=C1CCCc2c1cc(C(=O)O)c(=O)n2-c1ccccc1	n	n	n	n	n
O=C(CSc1nnc(-c2cccnc2)o1)c1cc2ccccc2oc1=O	n	n	n	n	n
Cc1ccc(CNC(=O)CCS(=O)(=O)c2cccc3nonc23)cc1	n	n	n	n	56.2µM
Cc1cc(C)c2c(c1)C1C=CCC1C(C(=O)O)N2 (centres undefined)	x	n	x	x	1.4µM
C[N+]1(CC(=O)c2ccc(Oc3ccc(C(=O)C[N+]4(C)CCOCC4)cc3)cc2)CCOCC1	x	n	x	x	n
Cc1sc(NC(=O)c2ccco2)c(C(c2cccnc2)N2CCN(CCO)CC2)c1C (centres undefined)	n	n	n	n	n
COc1ccc2nc(-c3ccccc3)[nH]c2c1	n	n	-32.4	n	n
SMILES	mIDH1 inhibitor	TrxR1 substrate	Coupling enz	Eya2 inh	TrxR1 inh
CCC(C)c1cc([N+](=O)[O-])cc([N+](=O)[O-])c1OC(=O)OC(C)C (centres undefined)	x	x	n	x	x
O=C(c1ccccc1)[C@@H]1[C@@H](C(=O)c2ccc(F)cc2)[C@@]2(C(=O)Nc3ccccc32)[C@H]2c3ccccc3C=CN12	n	n	-31	n	n
COc1ccc(CN(Cc2ccccc2)C(=O)Nc2ccccc2)cc1COc1ccc(NC(C)=O)cc1	x	n	x	x	n
O=C(CSc1nnc(C2CCCCC2)n1Cc1ccccc1)NCc1ccco1	n	n	n	n	45µM
Cc1ccc(SC[C@H](C)CN2CC[C@H](O)CCC2=O)cc1	x	n	x	x	n
Cc1oc2ccc(O)c(CN3CCOCC3)c2c1C(=O)c1ccc(Cl)cc1	n	n	-40	n	n
Cc1c(Cl)cccc1NC(=O)CC(Cc1ccccc1)C(=O)O (centres undefined)	n	n	n	n	n
C=CCNc1nnc(SC2CC(=O)N(c3ccc(OCCC)cc3)C2=O)s1 (centres undefined)	n	n	n	n	7.1µM
Cc1ccc(-n2nc(-c3ccco3)cc2C(=O)O)cc1	n	n	n	n	u
Nc1ncnc(Sc2ncccn2)c1[N+](=O)[O-]	n	n	n	n	1.4µM
Cc1ccsc1C(=O)OCc1nc2ccccc2c(=O)[nH]1	n	n	-35	n	n
C=CCC(C)(O)c1cccc(Br)c1 (centres undefined)	x	x	n	x	x
CCCCCCCCCC[n+]1ccc(/C=C/c2c[nH]c3ccccc23)c2ccccc21	x	n	x	x	u
COC(=O)CCCC1=CC2=CC(=O)C(C)(OC(=O)c3cccs3)C(=O)C2=CN1C1CC1 (centres undefined)	n	n	-40!	n	n
COc1ccccc1CNc1nc(-c2ccc(N(C)C)cc2)nc2ccccc12	x	x	-32.3	x	x
Cc1nc(N)c(C#N)c(-c2ccc3c(c2)OCO3)c1C	n	n	n	n	n
CCCCCC(O)/C=C/C=C\CCCCCCCC(=O)O (centres undefined)	x	x	n	x	x
CC(C)(C)n1ncc2c(=O)n(Cc3cccc(OC(F)(F)F)c3)cnc21	x	n	x	x	n
Cn1c(C(=O)OCC(=O)NCc2ccco2)cc2sccc21	n	n	n	n	25µM
Cc1ccc(/C=C/C(=O)Nc2nn[nH]n2)o1	n	n	n	n	50.1µM
CCOC(=O)C1(C)C=C(Nc2ccc(O)cc2)C(=O)N1c1ccc(O)cc1 (centres undefined)	n	n	-49	n	u
O=C(NC1CCCCC1)C(c1cccnc1)N(C(=O)CCl)c1cccc(Cl)c1 (centres undefined)	n	n	n	n	6.3µM
COC(=O)CCC(=O)OC1(C)C(=O)C=C2C=C(C3CC3)N(CCCCO)C=C2C1=O (centres undefined)	n	n	-40!	n	n
COc1cc(O)c(NC(C)=O)c2nonc12	n	n	-54.1	n	n
COc1cc(N2C(=O)C=CC2=O)ccc1N1C(=O)C=CC1=O	n	n[11.4 µM]	x	x	0.501µM
SMILES	mIDH1 inhibitor	TrxR1 substrate	Coupling enz	Eya2 inh	TrxR1 inh
COc1ccc(NCc2ccccc2[N+](=O)[O-])cc1OC	n	n	-40.2	n	n
CCCCn1c(SCC(=O)Nc2cccc(OC)c2)nc2ccc(N3CCOCC3)cc2c1=O	n	n	-32.5	n	n
Cc1[nH][nH]c(=O)c1C(c1ccc(-c2ccc(Cl)c(Cl)c2)o1)c1c(C)[nH][nH]c1=O	u	n	-45.4	n	n
COc1ccc2c(c1)O[C@H](c1ccc3c(c1)OCO3)[C@@H](OC(=O)Nc1ccc(OC(F)F)cc1)C2=O	x	x	n	x	x
COc1cc(N)c(Cc2nccc3cc(OC)c(OC)cc23)cc1OC	n	n	-31	n	n
[O-]/[N+](=C\c1ccncc1)c1ccc(Br)cc1	n	n	n	n	35µM
Fc1ccc(C2Nc3cccc4cccc(c34)N2)cc1	n	n	n	n	25µM
N/C(Cc1cccc2ccccc12)=N\OC(=O)Cc1cccs1	n	n	-40	n	n
